LRH-1 inv ag = LRH-1 (NR5A2) inverse agonists, primary screen, cell-based, luminescence, HEK293T, StAR-luciferase reporter; Nuclear receptor subfamily 5 group A member 2 (Homo sapiens), O00482; LRH-1 transfected, 24 h; inhibition, % at 3.6 µM; hit rate 0.13% among 360,000; AID 602396, 2012;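 active = inhibition above the mean inhibition of all tested compounds plus 3 SD, cut at about 73% in these data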;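 also: 0% = DMSO wells and 100% = reporter-only cells lacking LRH-1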
NCOA3 inh = SRC3 coactivator transcriptional activity inhibitors, primary screen, cell-based, luminescence; inhibition, % at 3.6 µM; hit rate 0.17% among 360,000; HEK293 GAL4-SRC3 luciferase reporter; Nuclear receptor coactivator 3 (Homo sapiens), Q9Y6Q9; AID 588352, 2011;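 active = inhibition above a per-campaign cutoff, the mean of all compounds plus 3 SD, cut at about 60% in these data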;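 also: 0% = DMSO-treated cells and 100% = gossypol-treated cells at 36 µM; higher means less SRC3-driven luciferase light from the GAL4 reporter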
GalR3 antagonist = GalR3 antagonists in HEK293 cells, primary screen, cell-based, fluorescence readout; hit rate 0.44% among 360,000; inhibition, % at 3 µM; HEK293 GalR3-CNG cAMP membrane potential fluorescence; galR3 body fused to GalR1 C-terminus;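 active = inhibition above the screen-wide average plus 3 SD, cut at about 13% in these data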;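 also: forskolin and galanin both at EC90 stimulate the cells; cAMP rise reported by CNG channel membrane potential dye signal; 0% = forskolin plus galanin with DMSO and 100% = forskolin alone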
NR2F2 inh = NR2F2 transcriptional activity inhibitors, primary screen, cell-based, luciferase reporter, HEK293T, luminescence; COUP transcription factor 2 (Homo sapiens), P24468; HEK293T NGFI-A luciferase reporter; inhibition, % at 8.6 µM; hit rate 0.7% among 370,000;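 active = inhibition above a per-plate cutoff, mean inhibition of test wells between control levels plus 3 SD, cut at about 38% in these data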;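 also: cells cotransfected with COUP-TFII expression vector driving the NGFI-A reporter; 0% = median of COUP-TF2 test wells and 100% = reporter-only cells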
NCOA1 inh = SRC1 coactivator transcriptional activity inhibitors, primary screen, cell-based, luminescence; inhibition, % at 3.6 µM; Nuclear receptor coactivator 1 (Homo sapiens), Q15788; hit rate 0.12% among 360,000; HEK293 GAL4-SRC1 luciferase reporter; AID 588354, 2011;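 active = inhibition above the campaign mean plus 3 SD, with each screening campaign given its own cutoff, cut at about 60% in these data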;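 also: 0% = DMSO treated cells and 100% = gossypol at 36 µM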
NCOA2 inhibitor = inhibition of GAL4-SRC2 driven luciferase reporter, primary screen, SRC2 inhibitor project, cell-based, luminescence | Nuclear receptor coactivator 2 (Homo sapiens), Q15596 | HEK293 GAL4-SRC2 luciferase reporter | inhibition, % at 9 µM | hit rate 0.17% among 370,000 | AID 651957, 2012;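 active = inhibition above the mean inhibition of all tested compounds plus 3 SD, set per campaign, cut at about 52% in these data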;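 also: 0% = DMSO treated cells and 100% = cells given Gossypol at 36 µM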
Target sequence (Q15596 whole entry, looked up, the tested form may be a part): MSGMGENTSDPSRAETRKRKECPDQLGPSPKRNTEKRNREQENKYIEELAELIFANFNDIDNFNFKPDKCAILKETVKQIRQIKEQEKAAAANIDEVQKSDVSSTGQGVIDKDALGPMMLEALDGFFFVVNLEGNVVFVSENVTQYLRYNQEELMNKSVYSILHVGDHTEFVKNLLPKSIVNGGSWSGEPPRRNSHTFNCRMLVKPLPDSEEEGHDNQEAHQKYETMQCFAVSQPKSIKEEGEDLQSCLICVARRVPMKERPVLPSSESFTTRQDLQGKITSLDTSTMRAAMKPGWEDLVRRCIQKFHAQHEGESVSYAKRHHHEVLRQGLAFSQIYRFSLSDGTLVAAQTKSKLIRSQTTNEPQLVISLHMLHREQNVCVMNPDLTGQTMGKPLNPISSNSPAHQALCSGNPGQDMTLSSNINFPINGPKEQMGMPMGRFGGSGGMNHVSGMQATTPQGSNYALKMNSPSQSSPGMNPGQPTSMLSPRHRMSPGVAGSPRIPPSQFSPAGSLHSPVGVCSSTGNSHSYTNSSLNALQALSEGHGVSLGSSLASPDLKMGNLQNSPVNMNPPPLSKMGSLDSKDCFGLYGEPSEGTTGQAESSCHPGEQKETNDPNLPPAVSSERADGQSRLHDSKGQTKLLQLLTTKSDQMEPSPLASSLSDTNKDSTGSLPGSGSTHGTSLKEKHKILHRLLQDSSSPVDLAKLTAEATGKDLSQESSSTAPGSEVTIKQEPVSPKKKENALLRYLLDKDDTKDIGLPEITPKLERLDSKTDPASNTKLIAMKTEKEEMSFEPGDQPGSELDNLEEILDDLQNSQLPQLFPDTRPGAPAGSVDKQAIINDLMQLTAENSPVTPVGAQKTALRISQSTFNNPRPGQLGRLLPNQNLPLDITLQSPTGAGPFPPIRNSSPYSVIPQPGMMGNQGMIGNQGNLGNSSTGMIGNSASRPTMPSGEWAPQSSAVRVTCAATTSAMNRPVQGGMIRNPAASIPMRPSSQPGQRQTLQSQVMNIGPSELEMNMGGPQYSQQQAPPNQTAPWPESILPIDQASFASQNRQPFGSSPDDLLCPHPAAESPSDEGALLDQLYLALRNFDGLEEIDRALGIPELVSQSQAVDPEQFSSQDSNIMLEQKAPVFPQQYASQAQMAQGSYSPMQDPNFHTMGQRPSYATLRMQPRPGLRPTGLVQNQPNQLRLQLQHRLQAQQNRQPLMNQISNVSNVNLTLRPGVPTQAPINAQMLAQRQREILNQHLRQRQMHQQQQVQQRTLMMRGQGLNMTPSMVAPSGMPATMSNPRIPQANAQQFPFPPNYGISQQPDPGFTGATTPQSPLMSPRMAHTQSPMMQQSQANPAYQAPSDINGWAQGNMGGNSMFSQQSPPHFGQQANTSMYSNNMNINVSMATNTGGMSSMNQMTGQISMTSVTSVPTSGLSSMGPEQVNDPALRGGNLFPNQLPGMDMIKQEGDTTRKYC
Starred values were filed as active, the others as inactive; i = inactive; · = no result given. Only some compounds are listed: those with a hit (about 1.1% of all), similar ones and a draw of the others.

SMILES | LRH-1 inv ag | NCOA3 inh | GalR3 antagonist | NR2F2 inh | NCOA1 inh | NCOA2 inhibitor
COc1ccc(C)c2sc(N3CCCC3)nc12 | 7 | -11 | -2 | 8 | 9 | 4
COC(=O)C1=C(C)N(Cc2ccccc2C(F)(F)F)C(=NCc2ccc(OC)cc2)NC1c1ccccc1C(F)(F)F (stereo unspecified) | · | · | -5 | 15 | · | -13
Cc1nc(NCc2ccc(S(N)(=O)=O)cc2)c2c(C)c(C)sc2n1 | 15 | -6 | -6 | 6 | -6 | 1
CCc1ccc(-c2nc(CSCC(=O)NC3CC3)c(C)o2)cc1 | 18 | 20 | -9 | 22 | 19 | 56*
COC(=O)C[C@@H]1CC[C@H]2[C@@H](COc3ccc(NS(=O)(=O)c4ccccc4F)cc3C(=O)N2C)O1 | · | · | · | -5 | · | 9
COc1ccc(Br)cc1/C=C/C(=O)c1ccc(NC(C)=O)cc1 | 48 | 71* | -5 | -13 | 33 | 61*
Cc1[nH]c(=O)c(C(=O)/C=C/c2ccccc2F)c2c1CCCC2 | 65 | 87* | -8 | 27 | 62* | 61*
O=C1CCCc2oc3c(cc(NS(=O)(=O)c4ccc5c6c(cccc46)C(=O)N5)c4ccccc43)c21 | 15 | -4 | 41* | -16 | 6 | -25
CC1CCC2(CCC(=O)N2CCCOC(=O)NC(C)(C)C)CC1 (stereo unspecified) | · | · | · | -4 | · | 29
CC(=O)N[C@@H]1C[C@@H]2O[C@H](CO)CC[C@@H]2O[C@@H]1CCc1ccc(-c2ccc(F)cc2)cc1 | · | · | · | 1 | · | 20
CCCCC(=O)NC(c1ccc(Cl)cc1)c1ccc2cccnc2c1O (stereo unspecified) | 84* | 50 | -10 | -9 | 44 | 18
CC(C)C[C@H](NC(=O)c1ccc(Cl)cc1Cl)C(=O)N1CCC[C@H]1C(=O)NCc1ccccc1 | · | · | -7 | 3 | · | -1
COc1ccc(/C=C2\CN(Cc3ccccc3)C/C(=C\c3ccc(OC)c(O)c3)C2=O)cc1O | 16 | 43 | -5 | 4 | 33 | 52*
CN(C)c1ccc(-c2nc3ncc(Cl)cc3[nH]2)cc1 | · | · | · | 35 | · | 31
COC(=O)c1cccc(CN2C(=O)C(C)Sc3ccc(C(C)=O)cc32)c1 (stereo unspecified) | -70 | -44 | -9 | -14 | -13 | -27
COC(=O)[C@]12C[C@H](CC(=O)N3CCC(c4ccccc4)CC3)C(=O)N(CCc3ccc(OC)c(OC)c3)C1=C[C@H](C(C)C)O[C@@H]2C1CC1 | · | · | · | 11 | · | 22
Cc1cccc(-c2noc(CCC(=O)NCc3ccco3)n2)c1 | 3 | -15 | -2 | -5 | 5 | -2
COC(=O)C1CN(C2CCCC2)CCS(=O)(=O)N1Cc1ccc(OC)cc1 (stereo unspecified) | · | · | · | 8 | · | 20
CCOC(=O)CSc1nnc(CSc2nc(C)cc(C)n2)n1Cc1ccco1 | 23 | -19 | -9 | -7 | 12 | -9
CC(=O)Nc1ccc(NC(=O)c2ccc(CN3CCc4ccccc4C3)cc2)cc1 | -5 | -7 | -10 | 2 | -25 | -4
COc1cc(NC(=O)c2cccs2)c(C(=O)OCC(=O)c2cc(C)n(-c3ccc(F)cc3)c2C)cc1OC | -14 | 44 | 1 | 20 | -2 | 13
O=C(NC1CCCCC1)C(c1ccc(F)cc1)N(CCCN1CCOCC1)C(=O)c1ccc(CN2CCOCC2)o1 (stereo unspecified) | 21 | -5 | -8 | -4 | 93* | 0
O=C1[C@@H]2Cc3c([nH]c4ccccc34)C(c3ccc([N+](=O)[O-])cc3)N2C(=O)CN1C1CC1 (stereo partly specified) | 51 | 69* | -12 | 26 | 75* | -8
Cc1nc2ccc(NS(=O)(=O)c3ccc4c(c3)OCCO4)cc2s1 | 41 | 13 | 102* | 65* | 17 | 25
COC(=O)[C@]12C[C@H](CC(=O)N3CCSCC3)C(=O)N(CCC3=CCCCC3)C1=C[C@H](C(C)(C)C)O[C@@H]2C | · | · | -7 | 11 | · | -10
SMILES | LRH-1 inv ag | NCOA3 inh | GalR3 antagonist | NR2F2 inh | NCOA1 inh | NCOA2 inhibitor
CCCCOc1ccc(C)cc1CN(CCO)CCO | -6 | 3 | -4 | 7 | -14 | -20
COC(=O)[C@]12C[C@H](CC(=O)N3CCC(c4ccccc4)CC3)C(=O)N(Cc3cccc4ccccc34)C1=C[C@H](COCc1ccccc1)O[C@@H]2C | · | · | · | 22 | · | 8
COc1cc(Nc2nc(-c3ccccc3)c3cc(C)ccc3n2)cc(OC)c1OC | 5 | 7 | -2 | -3 | 13 | 93*
O=C(Nc1nc2c(Br)cccc2s1)c1ccc2c(c1)OCCO2 | · | · | · | -26 | · | ·
O=C1c2cccc3cc([N+](=O)[O-])cc(c23)C(=O)N1CCN1CCCC1 | 76* | -52 | -9 | -102 | 59 | i
CCOc1ccc(-n2c(C)c(C(C)=O)c3cc(O)ccc32)cc1 | 4 | 56 | -6 | 9 | 61* | 4
NC(=O)C(C(=O)/C=C/c1ccc(Cl)cc1)=C1SCCS1 | 25 | 66* | 0 | -14 | 44 | -12
COc1cccc(/C=N/Nc2ncnc(Cl)c2N)c1O | -14 | 66* | -5 | -4 | 2 | 30
N#CC1=C(N)C(C#N)(C#N)C(c2cccnc2)C2CC(c3ccccc3)CC=C12 (stereo unspecified) | 28 | 62* | · | · | 65* | ·
CCC(=O)Nc1cc2nn(-c3ccc(C)cc3)nc2cc1C | 18 | 34 | -4 | 46* | 44 | 6
O=C(Nc1cccc2c1C(=O)NC2=O)c1cccc(N2C(=O)CCC2=O)c1 | 6 | 10 | 4 | -8 | -7 | -25
COc1ccc(-c2cc(C)no2)cc1S(=O)(=O)N1CCCCC1 | 20 | 15 | -5 | 3 | 8 | -17
Nc1nc(N)nc(-c2cc(O)ccc2O)n1 | 54 | 59 | -1 | 25 | 71* | 39
CCN(CC(=O)Nc1ccc(OC)cc1)C(=O)CSCC(=O)Nc1cc(C)on1 | -1 | 79* | -7 | -1 | 0 | -8
c1csc(CNc2ccc3c(c2)OCCO3)c1 | 53 | 52 | -1 | 64* | 54 | 39
Cn1c(=O)c2[nH]c(CCCCc3nc4ccccc4[nH]3)nc2n(C)c1=O | -10 | 10 | -5 | -8 | -11 | -39
CCCOC(c1ccccc1)(c1ccc(C(F)(F)F)cc1)C(Oc1nc(C)cc(C)n1)C(=O)O (stereo unspecified) | 81* | 71* | -6 | 32 | 61* | -38
Cc1cc(NC(=O)COC(=O)CCC(=O)c2ccc(F)cc2)no1 | -6 | 18 | 0 | 14 | -3 | 4
CCOC(=O)N=Nc1c2ccccc2c2nc3no[nH]c3nc12 | 6 | 89* | -8 | -8 | 35 | -19
CCCC(=O)NC(c1ccc(C)cc1)c1ccc2cccnc2c1O (stereo unspecified) | 85* | 68* | · | · | 65* | ·

Screening results (PubChem BioAssay)
